Marburg entry inh – qHTS for inhibitors of binding or entry into cells for Marburg Virus | Marburg virus pseudotyped entry inhibition, cell reporter | Potency, µM (doses to about 37.8 µM), inactives show at the top dose activity change, negative = inhibition, usual class: inhibitors | 1.8% of 300,000 active | AID 540276, 2011; calls by dose curve; tested in HEK293 cells; note: potency is the fitted concentration of half-maximal effect
FMDV inh – High Throughput Screening for Foot and Mouth Disease Virus Antivirals. FMDV antiviral cell-based qHTS. AID 1159524, 2015. Potency, µM (highest dose often 57.9 µM), for inactives: at the top dose activity change, negative = inhibition, usual class: inhibitors. 1.2% of 410,000 active; calls by dose curve; tested in HEK293T cells; note: read-out not given here; potency is the fitted concentration of half-maximal effect; nearly all actives have a fitted effect of over 45% in size
Lassa entry inh – qHTS for Inhibitors of binding or entry into cells for Lassa Virus. Lassa virus pseudotype entry inhibition, cell reporter. Potency, µM (top dose mostly 37.9 µM), without a hit: at the highest dose activity change, negative = inhibition, actives largely listed as inhibitors. 1.2% of 300,000 active; calls by dose curve; tested in HEK293 cells; note: potency is the fitted concentration of half-maximal effect; nearly all actives have a fitted effect of over 50% in size
HCMV inh – qHTS Assay for inhibitors of the human cytomegalovirus (HCMV); HFF cells, HCMV-luciferase reporter, 72 h; active compounds read low; activity change, negative = inhibition, % at 57.5 µM; 4.5% of 410,000 active; AID 1259415, 2018; in the data active = activity change below about -60%; inconclusive = no clear call, values can overlap the other calls; inactive = above about -39%
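Cell-based, HFFs, 1000 cells/well, 16 h 37C; cpds in DMSO + HCMV-luc, MOI 1 PFU/cell; 72 h 37C; OneGlo luminescence after 5 min RT; norm. to buffer vs Salinomycin 10uM.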
VACV mCherry inh – qHTS for Stage-Specific Inhibitors of Vaccinia Orthopoxvirus: mCherry Reporter Primary qHTS; Vaccinia virus mCherry reporter infection, fluorescence; Potency, µM (highest dose often 36.5 µM), inactives show at the top dose activity change, negative = inhibition, actives largely listed as inhibitors; 0.63% of 310,000 active; calls by dose curve; tested in A549 cells; note: potency is the fitted concentration of half-maximal effect; nearly all actives have a fitted effect of over 35% in size
Vaccinia Venus – qHTS for Stage-Specific Inhibitors of Vaccinia Orthopoxvirus: Venus Reporter Primary qHTS; Vaccinia virus Venus reporter expression, fluorescence; Potency, µM (series often up to 36.5 µM), for the others: at the top dose activity change, negative = inhibition, most hits filed as inhibitors; 0.46% of 330,000 active; AID 720580, 2013; calls by dose curve; tested in A549 cells; note: potency is the fitted concentration of half-maximal effect; nearly all actives have a fitted effect of over 30% in size
Numbers without * were called inactive; i = inactive; u = inconclusive; x = no result given; [ ] = remark or other dose. Sampled rows, rich in hits. Any-hit rate of the full collection: about 6.5%. % is set by controls: 0 for no effect and ±100 for the full control effect.

SMILES | Marburg entry inh | FMDV inh | Lassa entry inh | HCMV inh | VACV mCherry inh | Vaccinia Venus
O=C(Nc1ccccc1C(=O)NC1CC1)c1ccccc1 | x | -23.5% | x | 21.8 | x | x
CCCC(=O)Nc1ccc(C=C(C(C)=O)C(C)=O)cc1 | -10.7% | 22.4µM* | 18.1% | 43.8 | -20.9% | -19.8%
CCN1CC(=O)Nc2cc(S(=O)(=O)N3CCOCC3)ccc21 | -8.6% | -13.0% | -14.5% | -60.4* | -11.9% | 2.3%
CCn1c(SCC(=O)N/N=C/C=C/c2ccco2)nc2ccccc21 | -21.2% | -19.6% | -9.2% | 28.2 | x | x
COC(=O)N/N=C/c1ccc([N+](=O)[O-])s1 | u | -10.9% | u | -28.5 | -20.3% | u
O=C(O)c1ccc(-n2cc(-c3cc4ccccc4oc3=O)[nH]c2=S)cc1 | -2.9%[46.1 µM] | 14.6% | x | -64.3* | -7.5% | 2.5%
COc1ccc(NC(=O)c2cccc(S(=O)(=O)N3CCCCCC3)c2)cc1 | -11.3%[46.1 µM] | -2.1% | -10.9% | -87.6* | i | -3.6%
Cc1cc2c(c(=O)n1Cc1ccccc1)[C@H]1O[C@](CCCCN3C(=O)c4ccccc4C3=O)(Cc3cc(C#N)ccc31)O2 | 7.7%[14.2 µM] | x | x | x | x | x
C=C1C(=O)C23CCC4C(C)(C(=O)OC)CCCC4(C)C2CCC1(O)C3 (stereo not given) | u | 3.55µM* | u | -98.6* | 7.94µM* | 11.2µM*
COc1cccc(C(=O)C2CCCN(C/C=C/c3ccccc3OC)C2)c1 (stereo not given) | u | -5.4% | -21.4%[46.1 µM] | -6.7 | -26.0% | -18.0%
COc1ccc(C(=O)c2sc(Nc3ccccc3)nc2N)cc1OC | u | u | -27.7% | -92.1* | u | u
CN(C)S(=O)(=O)c1ccc(-c2csc(N/N=C/c3ccc(O)cc3)n2)cc1 | 7.3µM* | 14.1µM* | 7.08µM* | u | u | u
Cc1ccc(NC(=O)c2sc(Cl)nc2C)c(C)c1 | 1.2% | 23.3% | 2.0% | 6.5 | 11.2µM* | u
O=C(Nc1ccc(F)cc1)c1nc(S(=O)(=O)Cc2ccccc2)ncc1Cl | x | u | x | -111.8* | x | x
CC(=O)Nc1ccc(N(C(=O)c2ccco2)C(C(=O)NC2CCCC2)c2cccs2)cc1 (stereo not given) | 7.1% | -1.4% | -30.9% | -34.6 | -9.5% | 5.4%
C=CCc1ccccc1OCC(CN1CCCCC1)OC(C)=O (stereo not given) | 2.2% | -5.1% | 15.5% | -21.3 | -13.7% | -13.5%
Cc1cc(C(=O)N/N=C2\CC(=O)CC(C)(C)C2)c(C)n1-c1ccc(F)cc1 | -13.7% | 0.0% | 6.0% | -64.3* | i | -13.7%
CCOc1ccc(/C=N/Nc2ccc(Cl)nn2)c(O)c1 | 2.2%[46.1 µM] | 15.7% | 11.7% | -81.8* | u | u
COc1ccccc1OCC(=O)Nc1ccc(S(=O)(=O)N(C)c2ccccc2)cc1 | x | -11.6% | x | -2.2 | x | x
C[C@@H]1C[C@@H](CC(=O)NCC2Cc3cccc(-c4ccncc4)c3O2)NC(=S)N1 (stereo not given in full) | x | 8.0% | x | x | i | -25.7%
COc1ccc(NC(=O)C2(C)CCCN(C(C)C)C2)cc1F (stereo not given) | x | -4.9% | x | -14.7 | -14.0% | -3.2%
O=C(Nc1ccc(S(=O)(=O)C(F)F)cc1)c1cccc(S(=O)(=O)N2CCOCC2)c1 | u | 17.8µM* | -28.4% | -18.3 | -6.8% | -16.0%
Cc1ccc(NC(=O)Cn2nc(-c3ccccc3)nc(Cc3ccc(Cl)cc3)c2=O)cc1 | x | -9.4% | 21.2%[46.1 µM] | -19.9 | -11.7% | -1.4%
O=C(O)c1nc2ccccc2nc1C(=O)O | 9.4% | 24.1% | 10.6% | 85.0 | x | x
Cc1cc(Cl)ccc1OCC(=O)NCC(c1cccs1)N1CCOCC1 (stereo not given) | u | 31.6µM* | u | -72.2* | -13.2% | -25.1%
SMILES | Marburg entry inh | FMDV inh | Lassa entry inh | HCMV inh | VACV mCherry inh | Vaccinia Venus
CC1CCC[C@H](O)CCCCCc2cc(O)cc(O)c2C(=O)O1 (stereo not given in full) | -29.2% | 35.5µM* | 0.6% | u | -10.4% | -25.9%
OCCN1CCN(CC(O)COC(c2ccc(F)cc2)c2ccc(F)cc2)CC1 (stereo not given) | 2µM* | -1.9% | u | -15.6 | i | -6.0%
Cn1cc[n+](C)c1P(=S)(c1ccccc1)c1ccccc1 | x | -10.0% | x | -9.7 | i | -6.1%
Cc1ccc(Cl)cc1N1CCN(Cc2nc3c(c(=O)[nH]c(=O)n3C)n2Cc2ccccc2F)CC1 | x | u | x | -77.1* | u | u
COc1cccc(CNC(=O)C2CCCN(S(=O)(=O)N(C)c3ccc(F)cc3)C2)c1OC (stereo not given) | x | 22.4µM* | -17.1%[46.1 µM] | -71.5* | -12.0% | -25.8%
O=C(CN1CCN(S(=O)(=O)c2ccc(Cl)cc2)CC1)N1CCCC1 | u | -11.1% | 23.3% | -14.9 | -6.8% | -11.8%
COc1ccc(OC2CCN(S(=O)(=O)c3ccc(C(C)=O)cc3)CC2)cc1 | x | -21.5% | x | -63.2* | x | x
CN(C)CCCNc1c2c(nc3ccccc13)CCC2 | x | -8.8% | x | -94.9* | x | x
c1ccc(COc2cccc(-c3cc4nc(NCCCn5ccnc5)ccn4n3)c2)cc1 | x | -12.3% | x | -6.4 | 7.2% | 1.9%
Cc1ccc(-c2nsc(SCC(=O)NCC3CCCO3)n2)cc1 (stereo not given) | -14.0%[46.1 µM] | -2.0% | 0.2% | -36.0 | i | -24.2%
Cc1c([N+](=O)[O-])cc(C(=O)N2CCOCC2)cc1[N+](=O)[O-] | u | -15.1% | 5.4% | 0.2 | -3.8% | -6.5%
CC(=O)Nc1ccc(/C(C)=N/Nc2nc(Nc3cccc4ccccc34)nc(N3CCOCC3)n2)cc1 | 1.41µM* | 0.0% | u | -62.2* | -14.3% | u
O=C(c1ccc2ncsc2c1)N1CCN(c2ccccc2Cl)CC1 | u | -20.2% | u | u | -1.3% | -10.6%
Cc1nc2c(ccc3nc(NC(=O)Cc4cccc5ccccc45)sc32)s1 | -2.9% | u | u | -15.5 | 9.3% | -17.4%
CCCN(c1ccc(OCC)cc1)c1ncnc2nc[nH]c12 | x | 5.2% | x | u | -5.9% | -23.0%
Oc1cccc(N2CCN(c3cccc(O)c3)CC2)c1 | x | x | x | 69.0 | x | x
Cc1cc(=O)[nH]c(SCC(=O)NC2CCCCCC2)n1 | 2.5% | -8.5% | 13.6% | -6.4 | i | -5.4%
CCN(CC)c1ccc(NC(=O)CNCc2ccccc2Cl)c(C)c1 | -1.3%[46.1 µM] | 10.2% | 10µM* | -102.6* | u | -22.2%
CC1(C)CC(NNCCC#N)=CC(=[N+]2CCCC2)C1 | -2.8%[46.1 µM] | 1.9% | -13.4% | u | -2.4% | 10.0%
COc1ccc(CC(NC(C)=O)C(=O)NC2CCN(C(=O)C3CCCCC3)CC2)cc1OC (stereo not given) | 6.2%[46.1 µM] | -9.0% | -4.9%[46.1 µM] | -67.7* | -9.4% | -1.1%
Cc1ccc2cn[nH]c2c1N | 24.5%[46.1 µM] | -5.2% | 9.0%[46.1 µM] | 93.7 | -19.3% | -10.0%

Assay outcomes as filed in PubChem BioAssay.
